Compound activity (PubChem)
This is a sample that favours compounds with a hit; in the whole collection about 12% have one here.
HP1b chromo inh: HP1-beta chromodomain-methylated histone interaction inhibition | AID 540317 | AlphaScreen HP1-beta / biotin-H3K9me3 peptide binding | 390,000 compounds, 0.56% hits | Potency, µM (highest dose often 114 µM), without a hit: at the top dose activity change, negative = inhibition, most hits filed as inhibitors; also: nearly all actives have a fitted effect of over 70% in size
Target sequence (P83916 whole entry, looked up): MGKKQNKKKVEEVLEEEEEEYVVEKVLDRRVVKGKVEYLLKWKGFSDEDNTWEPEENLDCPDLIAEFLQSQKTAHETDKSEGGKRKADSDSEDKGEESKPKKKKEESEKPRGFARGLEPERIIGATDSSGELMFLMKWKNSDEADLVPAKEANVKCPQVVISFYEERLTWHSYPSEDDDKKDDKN
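AlphaScreen: HP1-beta (50 nM) preformed 30 min with biotin-H3(1-18)K9me3 peptide (50 nM) in PBS pH 7.4, 0.01% Tween-20. Compound added for 30 min at RT, then streptavidin donor/nickel chelate acceptor beads (10 ug/mL) for 30 min.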
BAZ2B inh: blocks human BAZ2B | Q9UIF8 | AlphaScreen BAZ2B-H3K14Ac peptide displacement | Potency, µM (titrated, usually from 114 µM), without a hit: at the top dose activity change, negative = inhibition, actives largely listed as inhibitors | 360,000 compounds, 4.4% hits | AID 504333; also: % is scaled to controls: 0 for no effect and ±100 for the full control effect; nearly all actives have a fitted effect of over 60% in size
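AlphaScreen luminescence quantifies BAZ2B engagement of H3K14Ac peptide; the protein and biotinylated peptide are both at 50 nM final, buffer PBS pH 7.4 with 0.01% Tween-20, all steps at room temperature.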
Sfp inh: Sfp phosphopantetheinyl transferase inhibition; Q9F4F7; Biochemical Sfp PPTase activity, qHTS; Potency, µM, for inactives: largest response in the series, negative = inhibition, usual class: inhibitors; 310,000 compounds, 3.5% hits;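 also: the enzyme is Sfp with the accession as filed and its product quenches rhodamine fluorescence; 0% = enzyme reaction without inhibitor and -100% = no enzyme wells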
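With Hepes-Na pH 7.6 buffer containing 10 mM MgCl2, Sfp (15 nM) modified BHQ-2-YbbR (12.5 uM) using rhodamine-CoA (5 uM). Two reads 30 minutes apart at 525/598 nm yielded each well's rate.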
JMJD2A Tudor: inhibitors of human JMJD2A Tudor domain. 390,000 compounds, 4.4% hits. Potency, µM (doses to about 114 µM), inactives show top-dose activity change, negative = inhibition, most hits filed as inhibitors. O75164. AlphaScreen JMJD2A-Tudor / H3K4me3 peptide binding; also: % is scaled to controls: 0 for no effect and ±100 for the full control effect; nearly all actives have a fitted effect of over 50% in size
G9a block: G9a (human) methyltransferase inhibition. 350,000 compounds, 8.8% hits. Potency, µM (highest dose often 102 µM), inactives show top-dose activity, negative = inhibition, most hits filed as inhibitors. Q96KQ7. G9a H3K9 monomethylation, AlphaScreen, 2 h. AID 504332; also: % is scaled to controls: 0 for no effect and ±100 for the full control effect; nearly all actives have a fitted effect of over 75% in size
Target sequence (Q96KQ7 913-1193 limits assumed): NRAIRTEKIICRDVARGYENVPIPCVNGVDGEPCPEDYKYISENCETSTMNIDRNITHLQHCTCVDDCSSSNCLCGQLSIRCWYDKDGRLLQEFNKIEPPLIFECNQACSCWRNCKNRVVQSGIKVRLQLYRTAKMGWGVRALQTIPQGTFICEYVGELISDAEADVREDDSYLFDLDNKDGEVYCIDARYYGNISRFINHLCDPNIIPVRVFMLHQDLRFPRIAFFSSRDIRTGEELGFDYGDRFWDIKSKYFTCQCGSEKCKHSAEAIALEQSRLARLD
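Compounds were preincubated with 20 nM G9a for 15 min, after which biotinylated H3K9 peptide (500 nM) and SAM (20 uM) started a 2 h room-temperature reaction. Monomethylated product was quantified by antibody-based AlphaScreen chemiluminescence.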
L3MBTL1 block: inhibitors of human L3MBTL1; AlphaScreen L3MBTL1–H3K9me1 peptide binding; Potency, µM (highest dose often 57.1 µM), for inactives: at the top dose activity, negative = inhibition, usual class: inhibitors; Q9Y468; 230,000 compounds, 0.66% hits; AID 485360; also: % is scaled to controls: 0 for no effect and ±100 for the full control effect; nearly all actives have a fitted effect of over 60% in size
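L3MBTL1 50 nM + b-AHA-H3(1-15)K9me1 75 nM, 30 min RT; compound added, 30 min RT; streptavidin donor/Ni-chelate acceptor beads 10 ug/mL each final, 30 min RT dark; AlphaScreen read.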
* hit, by the source's call; u = inconclusive; x = not tested or not shown; ! = not active in a repeat; [ ] = remark or other dose. Calls follow the shape of the dose curve; as a rule, active = well fitted curve in the direction sought with a large enough effect; inconclusive = small, poorly fitted or top-dose-only effect, or another doubt; inactive = no such curve, though single readings can be large; an effect the other way counts as inactive or inconclusive. Potency is read from the fitted curve at half-maximal effect.

SMILES	HP1b chromo inh	BAZ2B inh	Sfp inh	JMJD2A Tudor	G9a block	L3MBTL1 block
CC12CCC(=O)N1C(C(=O)Nc1cccc(S(=O)(=O)N3CCCCC3)c1)CS2 (stereo unspecified)	14%	-2%	x	-16%	-40%	-16%
Cc1cccc(C)c1NC(=O)C1CCCN(S(=O)(=O)c2c(C)noc2/C=C/N(C)C)C1 (stereo unspecified)	45%	-18%	x	-12%	2%[59 µM]	x
CSc1ccc(CCNC(=O)c2cc(C)nc3c2c(C)nn3-c2ccccc2)cc1	43%	-4%[57.1 µM]	x	0%	-2%[59 µM]	x
C=CCn1c(-c2cc3c(s2)CCC(CC)C3)n[nH]c1=S (stereo unspecified)	-15%	-29%	22%	u	11µM*	u
COc1ccc(-c2noc(C3CC(=O)N(c4ccc(C)c(F)c4)C3)n2)c(OC)c1 (stereo unspecified)	49%	-13%	x	-21%	-1%[59 µM]	x
COc1cccc(NS(=O)(=O)c2ccc3c(c2)N(C)C(=O)CC(=O)N3C)c1	22%	-1%	x	-7%	u	x
O=C(NCCO)C(=O)Nc1cc2c3c(c1)CC(=O)N3CCC2	13%	-19%	11%	-9%	-4%[59 µM]	x
O=S(=O)(Nc1ccc(O)c2ccccc12)c1cccs1	45µM*	-33%	u	13µM*	7.1µM*	x
CCOC(=O)c1c(S(=O)(=O)N2CCCC(C(=O)N3CCN(c4cccc(C)c4C)CC3)C2)c(C)n(C)c1C (stereo unspecified)	5%	u	x	u	-38%[59 µM]	x
CCN(CC)S(=O)(=O)c1ccc(C)c(NC(=S)NC2CCCCC2)c1	25%	-20%	18%	-19%	-31%	-5%
COc1ccc(S(=O)(=O)N2CCN(Cc3cccc([N+](=O)[O-])c3)CC2)cc1	u	x	x	20µM*	x	x
COc1ccc2c(c1)c(=O)c(S(=O)(=O)c1ccc(F)cc1)cn2Cc1ccccc1Cl	37%	1%	x	-12%	u	x
CCN(CC)CCOC(=O)CCc1cccc2ccccc12	-38%	u	-21%	28µM*	7.9µM*	-8%
Cc1n[nH]c(=O)c2c(NC(=O)COC(=O)COc3cccc(Br)c3)oc(C)c12	55%	0%	x	-13%	18µM*	14%
COc1cc(NS(=O)(=O)c2ccc(NC(=O)c3cccs3)cc2)nc(OC)n1	-3%	-15%	6%	-19%	-14%	x
COc1ccc(C(=O)Nc2cc3c(cc2N2CCOCC2)n(C)c(=O)n3C)cc1OC	37%	u	22%	-20%	27%	x
CCOC(=O)C1=C(C)NC(=S)NC1c1ccc(-c2cccc(Cl)c2C)o1 (stereo unspecified)	38%	3%	56µM*	-23%	27%[0.501 µM]	5%
CN(C)CCn1c(=S)[nH]c2ccccc2c1=O	u	-1%	u	50µM*	u	x
CCc1ccc(CNC(=O)c2ccc(NC(=O)N3CC(C)Sc4ccccc43)cc2)cc1 (stereo unspecified)	29%	2%	x	-8%	0%[59 µM]	x
COc1ccc(-c2cc(=O)c3ccccc3o2)cc1	28%	2%	-5%	-21%	19%[12.7 µM]	x
CN(/N=C/c1ccccc1O)C(=S)c1ccccc1	-5%	u	u	u	x	-10%
O=C(Nc1cc2c3c(c1)CC(=O)N3CCC2)c1ccc(Br)o1	14%	-27%	x	-18%	u	0%
CC(=O)Nc1ccc(NC(=O)CSC2=NS(=O)(=O)c3cc(Cl)ccc3N2)cc1	6%	-30%	x	-14%	10µM*	-17%
CCOc1ccccc1NC(=O)CSc1ccc(-c2ccco2)nn1	6%	u	50µM*	-32%	25µM*	x
CC1CCCN(C2=C(Cl)C(=O)N(c3cccc(Cl)c3)C2=O)C1 (stereo unspecified)	253%	95%	-24%	93%	64%[59 µM]	74%
SMILES	HP1b chromo inh	BAZ2B inh	Sfp inh	JMJD2A Tudor	G9a block	L3MBTL1 block
COc1ccc(NC(=O)C2CC(c3ccccc3O)=NO2)cc1OC (stereo unspecified)	32%	3%	19%	-12%	45µM*	4%
COC(=O)c1c(NC(=O)COC(=O)c2ccccc2O)sc2c1CCCCC2	14%	32%	-20%	3%	u	37%
Cc1cc(C)cc(N(C(=O)Cn2nnc3ccccc32)C(C(=O)NCc2ccco2)c2ccncc2)c1 (stereo unspecified)	24%	-3%	45µM*	14%	u	x
CC(CC(=O)Nc1nnc(C(C)(C)C)s1)c1ccccc1 (stereo unspecified)	9%	-5%	50µM*	-17%	25µM*	2%
O=C(CSc1nc2ccccc2s1)NNC(=S)Nc1ccc(Cl)cc1	-5%	4%	13%	-22%	40µM*	12%
Cc1ccc(N2CCN(Cc3nnc(-c4ccc5c(c4)OCO5)o3)CC2)c(C)c1	24%	-2%	x	19%	0%[59 µM]	x
Cc1ccc(C(=O)CSc2cc(C)[nH]c(=O)n2)cc1	-4%	45µM*	-21%	u	-9%[0.501 µM]	x
O=C(CNCC1CCCO1)N1CCCc2ccccc21 (stereo unspecified)	u	56µM*	-11%	4µM*	u	x
c1ccc(-c2csc(NNC3=NCCCCC3)n2)cc1	u	u	40µM*	-2%[11.4 µM]	10µM*	x
CCOc1cc(C2C(C(=O)c3ccco3)=C(O)C(=O)N2CCc2ccccc2)ccc1O (stereo unspecified)	41%	u	13%	u	u	1%
S=c1[nH]nc(-c2ccc(Cl)cc2Cl)n1Cc1ccccc1	u	-6%	u	13µM*	u	-7%
c1cc2c(cc1NC1CCCCCC1)OCO2	u	40µM*	u	50µM*	7.9µM*	x
CCC(CC)c1nnc(NC(=O)Cc2ccccc2[N+](=O)[O-])s1	-9%	-28%	12%	-13%	40µM*	-2%
COc1cc(/C=N/NC(=O)c2cc(C3CC3)[nH]n2)ccc1O	52%	-5%	0%	-3%	0%	x
Cc1ccc(-c2csc3ncn(CC#N)c(=O)c23)cc1	35%	9%	-17%	-26%	x	-13%
CC(C)(C)C1=CC(=O)C(N2CCOCC2)=CC1=O	u	50µM*	-16%	-34%	u	-14%
CCCNC(=O)c1ccc(N2CCC3(CC2)CC(c2ccccc2)=NO3)c(NC(=O)c2ccco2)c1	18%	-3%	-5%	-14%	x	-1%
CC(C)OCCCn1c(=O)c2ccccc2n2c(-c3ccccc3F)nnc12	13%	-31%	x	-30%	-17%[59 µM]	x
